# Source: PubChem BioAssay (National Center for Advancing Translational Sciences (NCATS))
# Pol kappa inh-1 – inhibitors of human DNA polymerase kappa | Q9UBT6 | purified Pol kappa, fluorescent DNA synthesis assay, 10 min | Potency, µM (titrated, usually from 107 µM), without a hit: top-dose activity, negative = inhibition, most hits filed as inhibitors | 400,000 compounds, 0.53% hits | AID 588579; further: potency means the concentration at half of the fitted maximal effect; on the % scale 0 is the no-effect control and ±100 the full control effect
#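 50 nM final substrate added after 15 min RT preincubation of 10 nM Pol kappa with compound; fluorescence read at 0 and 10 min.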
# FEN1 inh – inhibitors of human flap endonuclease 1. P39748. Recombinant FEN1 flap cleavage, fluorescence, 15 min. Potency, µM (series often up to 114 µM), for the others: at the highest dose activity change, negative = inhibition, actives largely listed as inhibitors. 390,000 compounds, 0.35% hits. AID 588795; further: potency means the concentration at half of the fitted maximal effect; on the % scale 0 is the no-effect control and ±100 the full control effect; nearly all actives have a fitted effect of over 65% in size
#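 Recombinant FEN1 (10 nM) was preincubated with pin-transferred compounds for 15 min at room temperature, then flap DNA substrate (50 nM final) was added. Plates were read at 0 and 15 min, and normalized concentration–response data were fitted to a four-parameter Hill equation.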
# WRN helicase inh – blocks human WRN helicase | WRN helicase unwinding, fluorescent forked duplex, kinetic | Potency, µM (series often up to 114 µM), without a hit: top-dose activity change, negative = inhibition, actives largely listed as inhibitors | 360,000 compounds, 0.46% hits; further: potency means the concentration at half of the fitted maximal effect; on the % scale 0 is the no-effect control and ±100 the full control effect; nearly all actives have a fitted effect of over 55% in size
#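 WRN at 20 nM final preincubated with compound 15 min at room temperature; reaction started with 100 nM fluorophore/quencher forked duplex oligonucleotide and 2 mM ATP final. Unwinding followed kinetically by red fluorescence (ex 525, em 598 nm).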
# POLI inh – DNA polymerase iota (human) inhibition. Q9UNA4. Pol iota fluorescent replication assay, 10 min. Potency, µM (top dose mostly 115 µM), for inactives: top-dose activity, negative = inhibition, most hits filed as inhibitors. 390,000 compounds, 1% hits; further: potency means the concentration at half of the fitted maximal effect
#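 Pol iota at 10 nM preincubated 15 min with compounds at room temperature; reaction started with fluorescent substrate, 50 nM final. Fluorescence read kinetically at 0 and 10 min; buffer-only wells as negative control.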
# Pol beta inh – blocks human DNA polymerase beta activity; P06746; Pol beta primer extension/strand displacement, fluorescence kinetic; Potency, µM (highest dose often 114 µM), inactives show at the highest dose activity change, negative = inhibition, most hits filed as inhibitors; 340,000 compounds, 1.3% hits; AID 485314; further: potency means the concentration at half of the fitted maximal effect; on the % scale 0 is the no-effect control and ±100 the full control effect
#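 Pol beta (10 nM) and compounds were preincubated 15 min at room temperature, then 50 nM substrate (final) started primer extension/strand displacement. Reads were taken at 0 and 10 min; concentration-response data were fitted to a four-parameter Hill equation.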
# Pol eta inh-1 – DNA polymerase eta (human) inhibition; Q9Y253; recombinant Pol eta, fluorescent DNA replication assay; Potency, µM (highest dose often 114 µM), for inactives: at the highest dose activity change, negative = inhibition, actives largely listed as inhibitors; 390,000 compounds, 1.2% hits; AID 588591; further: potency means the concentration at half of the fitted maximal effect; on the % scale 0 is the no-effect control and ±100 the full control effect
# Target sequence (Q9Y253 whole entry, looked up): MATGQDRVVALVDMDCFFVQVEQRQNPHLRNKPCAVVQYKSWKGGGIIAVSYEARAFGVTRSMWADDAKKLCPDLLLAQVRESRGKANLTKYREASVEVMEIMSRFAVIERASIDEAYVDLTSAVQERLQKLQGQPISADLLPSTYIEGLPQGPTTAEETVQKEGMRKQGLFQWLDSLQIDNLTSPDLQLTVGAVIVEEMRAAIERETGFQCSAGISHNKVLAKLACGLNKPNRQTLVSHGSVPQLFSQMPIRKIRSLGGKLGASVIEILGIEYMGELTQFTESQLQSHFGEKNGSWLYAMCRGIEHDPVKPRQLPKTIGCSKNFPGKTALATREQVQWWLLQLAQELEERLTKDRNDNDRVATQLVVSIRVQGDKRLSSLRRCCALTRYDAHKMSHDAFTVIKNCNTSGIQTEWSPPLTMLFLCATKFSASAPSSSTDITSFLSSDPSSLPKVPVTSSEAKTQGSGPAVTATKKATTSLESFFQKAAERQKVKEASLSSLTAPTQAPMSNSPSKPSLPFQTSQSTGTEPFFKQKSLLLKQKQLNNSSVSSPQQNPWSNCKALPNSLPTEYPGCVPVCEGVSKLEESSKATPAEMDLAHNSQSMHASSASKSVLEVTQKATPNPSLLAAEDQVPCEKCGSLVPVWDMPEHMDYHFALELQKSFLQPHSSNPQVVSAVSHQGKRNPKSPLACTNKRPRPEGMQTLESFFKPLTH
#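 Pol eta (10 nM) was preincubated with compounds for 15 min at room temperature, after which fluorescent replication substrate (50 nM final) was added to start the reaction. Fluorescence was read kinetically at 0 and 10 min.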
# GALK inh confirm – confirmation of human galactokinase (GALK) inhibitors; shares compounds with Pol eta inh-1; purified GALK, Kinase-Glo ATP depletion luminescence; Potency, µM (top dose mostly 115 µM), inactives show at the top dose activity, negative = inhibition, actives largely listed as inhibitors; 150 compounds, 70% hits; AID 2015
# GALK redox cs – redox cycling activity in phenol red-HRP assay; Potency, µM (series often up to 115 µM), for the others: at the top dose activity change, negative = H2O2 signal, most hits filed as inhibitors; 150 compounds, 40% hits; Phenol red-HRP H2O2 redox cycling, absorbance 600 nm; shares compounds with Pol eta inh-1
# HEK293 tox – HEK-293 cytotoxicity, GALK inhibitor secondary; shares compounds with Pol eta inh-1; HEK-293 viability, ATP luminescence (CellTiter-Glo), 24/48 h; Potency, µM (series often up to 46.1 µM), for the others: at the top dose activity change, negative = cytotoxicity, usual class: inhibitors; 170 compounds, 10% hits; further: potency means the concentration at half of the fitted maximal effect; on the % scale 0 is the no-effect control and ±100 the full control effect
# Pol kappa inh-2 – confirmation of human DNA polymerase kappa inhibitors. shares compounds with Pol eta inh-1. purified Pol-kappa, fluorescent strand-displacement substrate. Potency, µM, actives largely listed as inhibitors. 920 compounds, 76% hits; further: potency means the concentration at half of the fitted maximal effect
# Pol eta inh-2 – confirmation of human DNA polymerase eta inhibitors. shares compounds with Pol eta inh-1. Pol eta primer extension, TAMRA/BHQ fluorescence, 10 min. Potency, µM, hits mostly inhibitors. 2,600 compounds, 64% hits; further: potency means the concentration at half of the fitted maximal effect
# An asterisk follows results filed as active; ? = inconclusive; nt = no result given; [ ] = remark or other dose. Shown are actives, neighbours in structure and some others; about 2.4% of the full set was active somewhere. The call rests on the fitted dose curve; in most records, active means well fitted curve in the direction sought with a large enough effect; inconclusive means small, poorly fitted or top-dose-only effect, or another doubt; inactive means no such curve, though single readings can be large; an effect the other way counts as inactive or inconclusive.
SMILES,Pol kappa inh-1,FEN1 inh,WRN helicase inh,POLI inh,Pol beta inh,Pol eta inh-1,Pol eta inh-2,others
Cc1ccc2nc(Cl)c(/C=N/Nc3ccc(C(=O)O)cc3)cc2c1,?,45µM*,-32%,-37%,-21%,22µM*,27*,
O=C(NCCc1ccccc1Cl)c1ccc2c(c1)nc1n2CCOC1,-1%[60.1 µM],-4%,nt,14%,2%,-10%,nt,
CCCCC1=CC2=CC(=O)C(C)(OC(=O)C3CCCC3)C(=O)C2=CO1 (centres undefined),79µM*,?,?,50µM*,-29%,40µM*,?,
Nc1c(SCCC(=O)O)ccc2c1C(=O)c1ccccc1C2=O,2%,?,?,?,?,-29%,nt,
CC(=O)c1ccc(NC(=S)Nc2cccc3cnccc23)cc1,-14%,0%,-3%,42%,?,10%,nt,GALK inh confirm=?;GALK redox cs=11µM*;HEK293 tox=2%
CC(C)C[C@@H](C(=O)N[C@@H](Cc1c[nH]c2ccccc12)C(N)=O)N1C[C@]2(CCCN2C(=O)[C@H](Cc2ccccc2)NC(=O)[C@H](Cc2ccccc2)NC(=O)[C@H](CCC(N)=O)NC(=O)[C@H](CCC(N)=O)NC(=O)[C@@H]2CCCN2C(=O)[C@H](CCCCN)NC(=O)[C@@H]2CCCN2C(=O)[C@@H](N)CCCNC(=N)N)CC1=O,18%[60.1 µM],nt,nt,nt,nt,nt,nt,
CCCc1cc(=O)n2[nH]c(NCc3ccccc3OC)nc2n1,5%,17%,nt,?,21%,-3%,nt,
CCCCC/C=C\C/C=C\C/C=C\C/C=C\CCCCCC(=O)O,3%[19.4 µM],nt,nt,nt,nt,nt,nt,
CCOc1[nH]c(/N=C/c2ccccc2)c(C#N)c1C#N,-2%,4%,nt,?,nt,nt,nt,
CS(=O)(=O)N1Cc2ccccc2CC1C(=O)OCC(=O)NCc1ccccc1 (centres undefined),?,-8%,?,79µM*,nt,16µM*,?,
COc1ccc(C2N=C(Nc3nc4ccccc4o3)NC3=C2C(=O)CC(C)(C)C3)cc1 (centres undefined),-15%,12%,nt,9%,nt,nt,nt,HEK293 tox=-16%
CC(Sc1ncc(S(=O)(=O)c2ccc(C(C)C)cc2)c(N)n1)C(=O)Nc1ccccc1 (centres undefined),-2%,3%,nt,6%,-11%,-28%,nt,
O=C(OCc1cc(=O)n2ccsc2n1)c1ccccc1NCCO,?,9%,-11%[11.6 µM],20µM*,nt,22µM*,?,
O=c1[nH]n2c(=O)c3c([nH]c2c1N=Nc1cccc(Cl)c1)CCCC3,-15%,-25%,?,1%,?,?,76*,
CC(CCC(C)[n+]1cccc(C#N)c1)[n+]1cccc(C#N)c1 (centres undefined),-19%,-9%,nt,?,nt,nt,nt,
O=C1OC(C(=O)O)Cc2ccccc21 (centres undefined),-8%,-2%,-6%,-10%,7%,2%,nt,GALK inh confirm=-5%;GALK redox cs=1%;HEK293 tox=3%
CC(C)CC(NC(=O)/C(=C/c1ccco1)NC(=O)c1ccc(Br)o1)C(=O)O (centres undefined),71µM*,-23%,-7%[11.6 µM],?,0%,22µM*,nt,Pol kappa inh-2=?
Cc1ccc(-c2cc(C(=O)N/N=C/c3ccoc3)c3ccccc3n2)cc1,14%,10%,-5%,-11%,17%,-15%,nt,
Cc1cc(C(=O)Nc2sccc2C#N)c2ccccc2n1,-38%,-15%,-1%[11.6 µM],?,2%,45µM*,?,
O=C1NN(c2cccc(Br)c2)C(=O)/C1=C/c1ccc(-c2cc([N+](=O)[O-])ccc2O)o1,79µM*,?,?,?,?,10µM*,30*,
COC(=O)c1ccc(CSc2ccc3nnc(-c4ccccn4)n3n2)o1,0%,0%,2%,19%,-4%,-16%,nt,GALK inh confirm=-7%;GALK redox cs=1%;HEK293 tox=-1%
CCOC(=O)N1CCC(NC(=O)c2cn(-c3ccc(OC)cc3)c(=O)c3ccccc23)CC1,-5%,-6%,5%,7%,-1%,0%,nt,
C=CCc1cccc2cc(-c3nc4ccc(C(=O)O)cc4[nH]3)c(=O)oc12,-1%[60.1 µM],5%,nt,?,-20%,?,nt,
O=C(O)c1ccc(N2C(=O)c3cccc4cccc(c34)C2=O)cc1,-4%,-2%,-13%,74%,-1%,-16%,nt,
CN(CCOc1ccccc1)C(=O)CCc1nc2sc3c(c2c(=O)[nH]1)CCCC3,-35%,3%,6%[11.6 µM],25µM*,?,?,?,
SMILES,Pol kappa inh-1,FEN1 inh,WRN helicase inh,POLI inh,Pol beta inh,Pol eta inh-1,Pol eta inh-2,others
CC#CCCCC(=O)Nc1cccc(C(=O)O)c1,?,-11%,-15%[57.1 µM],?,4%,14µM*,?,
CCC1=NN2C(=N)/C(=C/c3cc(C)n(Cc4ccccc4)c3C)C(=O)N=C2S1,-5%,-16%,-26%,141%,?,-17%,nt,
O=C(c1ccco1)N1CCC2(CC1)CN(C(c1ccccc1)c1ccccc1)C2,-3%[60.1 µM],nt,nt,nt,nt,nt,nt,
O=C(CCS(=O)(=O)c1ccc(Cl)cc1)Nc1ccccc1Br,-4%,1%,-2%[57.1 µM],1%,-1%,-13%,nt,
CCC/C=C1/CCCOC(C(=O)NCC2CC2)(C(F)(F)F)C1 (centres undefined),0%,-6%,nt,6%,nt,nt,nt,
COc1ccc(-n2c(=O)c3c4c(sc3n(Cc3cc(C)ccc3C)c2=O)CN(C(C)=O)CC4)c(OC)c1,?,-15%,nt,-8%,24%,-13%,nt,
CC(C)(C)n1ncc2c(=O)n(Cc3ccc(SC(=O)O)cc3Cl)cnc21,-10%,-1%,nt,-4%,nt,nt,nt,
CC(=O)c1cccc(NC(=O)CN2C(=O)C(=O)N(Cc3ccco3)C2=O)c1,?,-21%,-18%,50µM*,nt,14µM*,?,
Cc1c(CCC(=O)NCCCCCC(=O)O)c(=O)oc2cc3occ(-c4ccccc4)c3cc12,?,?,?,45µM*,?,22µM*,54*,Pol kappa inh-2=?
